Data on nine sequences can be found in patent US20060069055, “Delivery of polynucleotides” (published 2006).

NF-kB p65/p50 heterodimer, sequence (Q04206 whole entry, chain 1 of 2): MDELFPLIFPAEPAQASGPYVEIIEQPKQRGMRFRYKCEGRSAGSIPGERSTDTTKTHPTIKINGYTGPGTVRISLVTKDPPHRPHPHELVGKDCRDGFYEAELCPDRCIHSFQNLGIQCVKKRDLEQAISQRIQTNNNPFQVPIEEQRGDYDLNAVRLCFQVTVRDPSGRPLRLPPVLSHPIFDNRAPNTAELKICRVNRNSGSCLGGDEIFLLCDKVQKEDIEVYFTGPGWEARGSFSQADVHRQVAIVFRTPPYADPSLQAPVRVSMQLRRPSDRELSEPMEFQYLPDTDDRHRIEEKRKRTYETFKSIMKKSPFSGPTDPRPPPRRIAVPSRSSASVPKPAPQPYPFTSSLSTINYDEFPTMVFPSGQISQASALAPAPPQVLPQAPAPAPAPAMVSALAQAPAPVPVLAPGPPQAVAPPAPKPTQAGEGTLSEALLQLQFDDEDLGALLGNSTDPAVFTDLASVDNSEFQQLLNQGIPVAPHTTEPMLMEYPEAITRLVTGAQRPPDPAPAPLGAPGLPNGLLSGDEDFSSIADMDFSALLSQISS
NF-kB p65/p50 heterodimer, sequence (P19838 1-433, chain 2 of 2): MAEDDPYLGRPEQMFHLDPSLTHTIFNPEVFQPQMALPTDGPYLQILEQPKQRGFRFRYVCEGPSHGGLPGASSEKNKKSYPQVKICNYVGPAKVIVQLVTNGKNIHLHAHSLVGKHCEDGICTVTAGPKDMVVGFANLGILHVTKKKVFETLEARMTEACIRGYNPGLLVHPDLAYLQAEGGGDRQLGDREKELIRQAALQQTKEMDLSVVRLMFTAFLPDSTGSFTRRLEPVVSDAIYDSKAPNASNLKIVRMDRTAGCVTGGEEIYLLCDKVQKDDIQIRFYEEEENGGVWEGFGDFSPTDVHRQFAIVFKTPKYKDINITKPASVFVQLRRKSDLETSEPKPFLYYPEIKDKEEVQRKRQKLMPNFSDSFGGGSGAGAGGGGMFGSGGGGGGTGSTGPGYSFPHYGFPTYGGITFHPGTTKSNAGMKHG

This assay has as its target NF-kB p65/p50 heterodimer (Homo sapiens, UniProt Q04206;P19838 Q04206:1-551,P19838:1-433). The assay can be described thus: EMSA. The following applies: protein: extract; tags: nuclear extract of LPS-stimulated THP-1 cells; dsDNA, one strand shown. From the text: The EMSA assay was employed to characterize oligonucleotide decoys for the NF-κB transcription factor. […] Using the above modified oligonucleotides to compete for binding for the above-mentioned NF-κB family members, it was possible to compare the binding affinity of these oligonucleotides against the high affinity radiolabeled probe and each other. This assay has also enabled the design of a decoy which selectively binds particular members of the NF-κB family. By using increasing concentrations of various oligonucleotides, it was observed that, by deleting or changing targeted residues in the binding site, it was possible to specifically decrease the binding of the decoy molecule to p50/p50 homodimers, while retaining the affinity for p65/p50 and cRel/p50 heterodimers.
The NF-κB gel shift assays (EMSA) were performed as follows. A double-stranded oligonucleotide containing a consensus NF-κB binding site (5′ […].GGC 3′) (SEQ ID NO: 26) was end-labeled with γ³²P-ATP using T4 Polynucleotide Kinase (Promega). One microgram of a nuclear extract prepared from LPS stimulated THP-1 cells (human monocyte cell line) was incubated with 35 fmol of radiolabeled probe in the presence or absence of competing unlabeled NF-κB double-stranded oligonucleotides (dsODN) or scrambled dsODN. The incubations were carried out at room temperature for 30 minutes in a 20 μl reaction volume composed of 10 mM Tris-HCl pH 8, 100 mM KCL, 5mM MgC12, 2mM DTT, 10% Glycerol, 0.1% NP-40, 0.025% BSA and 1 μg Poly-dIdC. The reactions were loaded onto a 6% polyacrylamide gel, subjected to electrophoresis and dried. The dried gels were imaged and quantitated using a Typhoon 8600 Phosphorlmager (Amersham) and ImageQuant software. The identity of the NF-κB proteins contained in complexes bound to the radiolabeled oligonucleotide probe were identified by pre-incubating the reactions for 5 minutes with individual antibodies specific for each member of the NF-κB family prior to the addition of the radiolabeled probe.
Take TCGGATTTCCTC: the IC50 was found to be 74 fold molar excess.

In turn, TTGAGGACTTTCCAGGC returned an IC50 of 87 fold molar excess.

In turn, TGAGGACTTTCCAGGCTC came in with an IC50 of 92 fold molar excess.

In turn, AGTTGAGGATTTCCAGGC came in with an IC50 of 73 fold molar excess.

Sequence ATGGACTTTCCGT gave an IC50 of 72.5 fold molar excess.

AGTTGAGGATTTCCCAGGC gave an IC50 of 54 fold molar excess.

Turning to TGAGGACTTTCCAGGC, the IC50 is 93 fold molar excess.

With TCGGACTTTCCTC, the IC50 came out at 81 fold molar excess.

The sequence TTGAGGACTTTCCAGGCTC had an IC50 of 87 fold molar excess.
